Compounds without any hit were thinned out: in the full panel of roughly 83,000, 20% have a hit.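 In brief: 96-well plates, 48 h treatment, single concentration, percent growth endpoint.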 Unmarked numbers belong to inactive results. The source made the active and inactive calls. The calls were made as follows: active = growth percent below 10; inactive = the rest.
Legend:
Assay in all cases: NCI-60 one-dose screen, 48 h (100 = growth as untreated, 0 = no growth, -100 = all killed)
Settings in all cases: 10 µM unless noted
SK-MEL-2 melanoma = tested on: SK-MEL-2 melanoma
EKVX NSCLC = tested on: EKVX NSCLC
SN12C renal = tested on: SN12C renal
UO-31 renal = tested on: UO-31 renal
TK-10 renal = tested on: TK-10 renal
ACHN renal = tested on: ACHN renal
A498 renal = tested on: A498 renal
CCRF-CEM leukemia = tested on: CCRF-CEM leukemia
MOLT-4 leukemia = tested on: MOLT-4 leukemia
SR leukemia = tested on: SR leukemia

Compound | growth (SK-MEL-2 melanoma) | growth (EKVX NSCLC) | growth (SN12C renal) | growth (UO-31 renal) | growth (TK-10 renal) | growth (ACHN renal) | growth (A498 renal) | growth (CCRF-CEM leukemia) | growth (MOLT-4 leukemia) | growth (SR leukemia)
CC(=O)OCC1SC(OC(C)=O)C(NC(=O)/C=C/CCl)C(OC(C)=O)C1OC(C)=O (stereo not given) | 79.9% | 102% | 89.4% | 102% | 93.8% | 92.1% | 96.3% | 83.7% | 88.1% | 86.2%
CC1CCN(CCCCCOc2ccc3oc4cc(Cl)ccc4c(=O)c3c2)CC1 | 88% | 83.8% | 63.5% | 67.7% | 78% | 83.1% | 85.2% | 65.5% | 29.7% | 16.5%
COc1ccc2nc(-c3ccc(Cl)cc3)cc(-c3nnc(SCC(=O)Nc4ccc(/C(C)=N\O)cc4)o3)c2c1 | 63.8% | 35.4% | -7.09% (active) | 77.8% | 79.4% | 65.6% | 64% | 31.1% | 12.4% | 6.61% (active)
C#C[C@@]1(O)[C@@H](CO)O[C@@H](n2ccc3c(N)ncnc32)[C@@H]1O | -8.72% (active) | -4.75% (active) | -12.3% (active) | -14.7% (active) | 3.25% (active) | 3.47% (active) | -53.2% (active) | 13.3% | -1.22% (active) | 12.1%
CCCCn1c(=O)c(/C=C/C(=O)/C=C/c2ccc(OC)cc2)cc2cc(Cl)ccc21 | 84% | 91% | 75.9% | 62.8% | 112% | 103% | 91.6% | 29.2% | 44.4% | 3.16% (active)
O=C(CN1N=C(c2ccc(F)cc2)CCC1=O)Nc1nc2ccccc2s1 | 92.7% | 24% | 40.2% | -84% (active) | 95.3% | -23.6% (active) | 97.8% | -72.1% (active) | 33.4% | -52.2% (active)
Nc1ccc(C(=O)Nc2cccc(C(=O)Nc3ccc4c(O)c(N=Nc5ccc(N=Nc6ccc(S(=O)(=O)O)cc6)cc5)c(S(=O)(=O)O)cc4c3)c2)cc1 | 97.5% | 105% | 101% | 88.4% | 97.1% | 106% | 107% | 98.5% | 92.1% | 92.2%
COc1cc(NCC(=O)Nc2cc(Nc3ccc(C)cc3)ncn2)c(Cl)c(OC)c1Cl | 103% | 82.1% | 88.1% | 62.1% | 121% | 92.6% | 84.9% | 81.8% | 60.8% | 78.9%
c1ccc(-c2n(Cc3ccc4ccccc4n3)cc[n+]2Cc2ccc3ccccc3n2)cc1 | -5.81% (active) | 70.2% | 22.1% | 76.5% | 58.7% | 96.8% | 56.1% | 28.4% | 37.9% | 25.1%
CC(=O)Nc1ccc2c(c1)Cc1cc(F)ccc1-2 | 94.8% | 104% | 107% | 56.8% | 104% | 104% | 73.2% | 99.1% | 89.4% | 87.5%
O=C1c2ccccc2C(=O)c2c1oc1c2c(=O)[nH]c2ccc(Cl)cc21 | 31.8% | 15.2% | -26.3% (active) | -54.9% (active) | -42.1% (active) | -14.2% (active) | 80.4% | 29% | 18.4% | 33.7%
CCOC(=O)c1c(C)nc2c(c1N)/C(=C/c1ccccn1)C(=O)N2Cc1ccccc1 | -26.1% (active) | 24.8% | 8.15% (active) | -65.6% (active) | 2.08% (active) | 0.89% (active) | 54.6% | 2.47% (active) | -12.8% (active) | -11.8% (active)
O=C(CCc1nnc2sc(OCc3ccccc3)nn12)c1nc2ccc([N+](=O)[O-])cc2[nH]1 | 95.6% | 89.3% | 106% | 67.2% | 131% | 97% | 111% | 104% | 95.4% | 84.1%
Nc1c(C(=O)Nc2ccccn2)sc2nc3c(cc12)CCCCCC3 | 11.5% | 31.8% | 39.2% | 35.5% | 35.7% | 36.1% | 15% | 5.58% (active) | 16.3% | 7.99% (active)
O=C(O)c1cc(N=Nc2ccc(-c3ccc(N=Nc4c(S(=O)(=O)O)cc5ccc(Nc6ccccc6)cc5c4O)cc3)cc2)ccc1O | 93.8% | 101% | 98.7% | 81.3% | 106% | 102% | 99.4% | 101% | 97.9% | 105%
Cc1nccc2c3ccc(OCc4cn(-c5ccccc5)nn4)cc3n(CCCc3ccccc3)c12 | 91.7% | 69.9% | 75.6% | 54.6% | 71.6% | 72% | 53.8% | 77.4% | 35.3% | 33.5%
NC(=N\N=C\c1ccccc1O)/C(N)=N/N=C/c1ccccc1O | 94.8% | 88.5% | 90.8% | 70.2% | 92.5% | 74.9% | 79% | 80.1% | 68.3% | 71.2%
COc1ccc(-n2cc(COc3ccc4c5ccnc(C)c5n(CC(C)C)c4c3)nn2)cc1 | 87.7% | 69% | 77% | 71% | 70.5% | 64.6% | 53.6% | 72.9% | 24.4% | 22.6%
O=c1c2ccccc2n(CC(O)CN2CCCC2)c2c(Br)cccc12 (stereo not given) | 112% | 99.1% | 109% | 89.1% | 106% | 108% | 71.8% | 82.3% | 104% | 77%
C=C1C(=O)O[C@H]2[C@H]1CC/C(COC(=O)c1cn(C)c3ccccc13)=C\CC[C@@]1(C)O[C@@H]21 | -60% (active) | -29.1% (active) | -40.3% (active) | -93.5% (active) | -75.2% (active) | -82.7% (active) | 65.4% | 1.59% (active) | -0.986% (active) | -9.81% (active)
CCN1CCN(c2ccc(NC(=O)Nc3nc4ccc(-c5ccccc5OC)cc4s3)cc2)CC1 | -65.5% (active) | -68.4% (active) | -82.1% (active) | -91.6% (active) | -48% (active) | -95.5% (active) | 70.2% | -17.3% (active) | -51.7% (active) | -38% (active)
O=C(CSC(=S)N1CCCCC1)Nc1ccccc1 | 92.1% | 106% | 106% | 86.5% | 85.8% | 98.8% | 99.5% | 89.9% | 86.5% | 87.1%
Cc1cc(O)cc(O)c1N=NC1=NCCS1 | 98.3% | 96.5% | 109% | 89.9% | 135% | 97.3% | -6.58% (active) | 101% | 94.1% | 97.1%
CCOC(=O)NC(Cc1ccccc1)c1ccccc1 (stereo not given) | 99.2% | 105% | 106% | 93.2% | 96% | 109% | 94% | 98.1% | 85.8% | 81.7%
NC(=O)c1ccc2nc3c(n2c1)C(=O)C(=O)c1ccccc1-3 | -71.2% (active) | -76% (active) | -83.3% (active) | -99.7% (active) | -72.9% (active) | -100% (active) | -58.6% (active) | -1.51% (active) | -37.8% (active) | -4.89% (active)
